# An excerpt weighted towards active compounds, which were near 14% of everything screened.
# Pf growth 48h = Primary qHTS for delayed death inhibitors of the malarial parasite plastid, 48 hour incubation; P. falciparum luciferase growth in erythrocytes, 48 h; Potency, µM (top dose mostly 28.7 µM), usual class: inhibitors; 310,000 tested, 5.9% active
#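 Erythrocytes infected with P. falciparum carrying an integrated firefly luciferase reporter (2% hematocrit, 0.1% parasitemia final) were exposed to compounds in RPMI 1640 with 0.5% Albumax at 37 C, 5% CO2. Growth inhibition was scored as reduced luminescence.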
# HCMV inh = qHTS Assay for inhibitors of the human cytomegalovirus (HCMV); AID 1259415, 2018; activity change, negative = inhibition, % at 57.5 µM; HFF cells, HCMV-luciferase reporter, 72 h; stronger effect = lower value; 410,000 tested, 4.5% active; in the data active = activity change below about -60%; inconclusive = no clear call, values can overlap the other calls; inactive = above about -39%
#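 HFF cells seeded 16 h at 37C, treated with compounds, infected with luciferase-reporter HCMV at MOI 1 PFU/cell; luciferase read at 72 h post infection, normalized to buffer-only and Salinomycin controls.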
# Pf growth 96h = Primary qHTS for delayed death inhibitors of the malarial parasite plastid, 96 hour incubation | P. falciparum luciferase reporter growth, 96 h | Potency, µM (top dose mostly 28.7 µM), most hits filed as inhibitors | 320,000 tested, 6.9% active | AID 504834, 2011
#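 P. falciparum expressing integrated firefly luciferase, in erythrocytes at 2% hematocrit, 0.05% parasitemia, incubated with compounds 96 h at 37 C, 5% CO2. Growth inhibition read as loss of luminescence; two-generation exposure targets delayed-death apicoplast inhibitors.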
# Sm TGR block = qHTS Assay for the Inhibitors of Schistosoma Mansoni Peroxiredoxins; 360,000 tested, 3% active; Potency, µM (doses to about 114 µM), usual class: inhibitors; purified TGR, DTNB reduction, TNB absorbance 405 nm; note: nearly all actives have a fitted effect of over 60% in size
#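 First, TGR (20 nM dispensed) and NADPH were mixed with compound. Second, a 15 min room-temperature incubation followed. Third, further NADPH and then DTNB were added to start the reaction. Finally, TNB absorbance was monitored kinetically.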
# FBPA Giardia inh = qHTS Assay for Inhibitors of Fructose-1,6-bisphosphate Aldolase from Giardia Lamblia. A8B2U2. purified Giardia FBPA. Potency, µM (top dose mostly 59.6 µM), most hits filed as inhibitors. 290,000 tested, 0.71% active. AID 2451, 2010; note: nearly all actives have a fitted effect of over 55% in size
# Target sequence (A8B2U2 whole entry, looked up): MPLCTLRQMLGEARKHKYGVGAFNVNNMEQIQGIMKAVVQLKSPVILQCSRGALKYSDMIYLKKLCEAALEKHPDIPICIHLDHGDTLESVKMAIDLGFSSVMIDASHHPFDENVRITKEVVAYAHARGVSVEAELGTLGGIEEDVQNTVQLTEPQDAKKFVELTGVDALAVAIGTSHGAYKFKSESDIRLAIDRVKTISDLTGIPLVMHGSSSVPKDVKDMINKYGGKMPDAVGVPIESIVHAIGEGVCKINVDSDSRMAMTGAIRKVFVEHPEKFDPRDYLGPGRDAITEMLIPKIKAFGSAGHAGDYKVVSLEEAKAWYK
#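 40 nM FBPA preincubated 10 min at RT with compound (up to 57.5 uM final), then substrate plus GAPDH/TPI/NAD/arsenate coupling and diaphorase/resazurin added. Fluorescence read after 20 min at RT, 525/598 nm.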
# A number is an active result; – = inactive; ? = inconclusive; · = no result shown. Unless noted, calls come from the whole dose curve; as a rule, active = well fitted curve in the direction sought with a large enough effect; inconclusive = small, poorly fitted or top-dose-only effect, or another doubt; inactive = no such curve, though single readings can be large; an effect the other way counts as inactive or inconclusive.
SMILES,Pf growth 48h,HCMV inh,Pf growth 96h,Sm TGR block,FBPA Giardia inh
O=C(c1ccc2c(c1)N(Cc1ccccc1)C(=O)c1ccccc1S2(=O)=O)N1CCN(c2ccccc2)CC1,·,–,·,–,·
COC(=O)C1=C(C)N(CCc2ccc(OC)c(OC)c2)C(=O)C1,·,–,·,–,–
O=C(NCCCN1CCOCC1)c1cc2c(=O)[nH]c3ccccc3c2s1,–,–,?,–,–
Cc1cc(-n2c(C)cc(C(=O)CN3C(=O)C(=O)N(C)C3=O)c2C)no1,·,–,·,·,·
CC(=O)Nc1ccc(S(=O)(=O)NCCSCc2ccccc2Cl)cc1,–,-84.4,–,–,–
N#Cc1cccc(NC(=O)N2CC[C@@]3(CCCN(C(=O)c4ccncc4)C3)C2)c1,·,·,·,·,–
CCCCN1CC(COCc2ccccc2)Oc2cccc(NCc3cc(OC)c(OC)c(OC)c3)c2S1(=O)=O (stereo not drawn),·,–,·,·,·
C[C@@H]1CCCCO[C@H](CN(C)C(=O)Nc2ccc(F)cc2)[C@@H](C)CN([C@H](C)CO)C(=O)c2cc(N(C)C)ccc2O1,·,–,·,·,·
CCOc1ccc2cc(C3CC(c4ccco4)=NN3S(=O)(=O)c3ccccc3)c(Cl)nc2c1 (stereo not drawn),15µM,–,13µM,–,–
O=C1ON=C(c2ccc(Cl)cc2)/C1=C/c1ccc(O)cc1,?,-100,–,22µM,–
Cc1cc(Br)c2[nH]cc(CCNC(=O)c3ccco3)c2c1,?,–,?,–,–
Cc1ccc(NC(=O)N(Cc2ccc3c(c2)OCO3)Cc2cc3cc4c(cc3[nH]c2=O)OCCO4)cc1,1.31µM,–,·,–,–
COc1ccc(NC(=O)c2ccc(-c3ccccc3)cc2)cc1S(=O)(=O)N1CCOCC1,–,-68,–,–,–
CCc1nc2c(OCc3cc(Cl)cc(Cl)c3)cccn2c1N(C)C(=O)CC(C)C,·,–,·,·,·
C#CCOCCOCCOCCNc1nc(N2CCN(C(=O)[C@H]([C@@H](C)CC)n3cc([C@@H](N)CC(C)C)nn3)CC2)nc(N2CCN(C(=O)[C@H](Cc3cc4ccccc4[nH]3)n3cc([C@@H](N)CC(C)C)nn3)CC2)n1,10.4µM,·,3.29µM,?,–
COc1ccc(-n2c(COc3ccc4ccccc4c3)nnc2SCC(=O)NCc2ccco2)cc1,10µM,–,·,–,–
O=C(CN1C(=O)CSc2ccc(S(=O)(=O)N3CCCCCC3)cc21)NCCc1ccccc1,·,–,·,·,·
Cc1cccc(C)c1N=CN1c2ccccc2-n2cccc2C1c1ccccc1 (stereo not drawn),·,–,·,·,·
CC1(C)S[C@@H]2[C@H](NC(=O)COc3ccccc3)C(=O)N2[C@H]1C(=O)O,–,·,–,·,–
CCN(CCCNC(=O)c1ccc(Sc2ccc(Cl)cc2)c(NC(C)=O)c1)c1cccc(C)c1,·,–,·,–,·
COc1ccc(CCN(C)Cc2ccc(OC)c(OCc3ccccc3)c2)cc1OC,?,–,10µM,–,–
O=C(c1ccc(-c2nnc(Nc3cccc(Cl)c3)c3ccccc23)cc1)N1C[C@H]2C[C@H](C1)c1cccc(=O)n1C2,13µM,–,6.6µM,–,–
COc1ccc(OC)c(NC(=O)COC(=O)/C=C/c2ccco2)c1,·,–,·,·,·
Cc1cc(C)cc(OCC(=O)Nc2ccc(N3CCCC3)cc2)c1,?,·,–,–,–
Cc1ccc(SCC(=O)OCC(=O)N(CCC#N)c2ccccc2)cc1,–,–,–,–,·
SMILES,Pf growth 48h,HCMV inh,Pf growth 96h,Sm TGR block,FBPA Giardia inh
N#Cc1nc(COc2ccc(Br)cc2)oc1NCCCn1ccnc1,?,–,–,–,–
Nc1ccc(C(=O)N/N=C/c2sc(N3CCOCC3)nc2-c2ccccc2)cc1,?,–,?,–,–
CC(C)(C)c1ccc(C(=O)O[C@H]2[C@H](Cc3ccccc3)NS(=O)(=O)[C@H]3C[C@@H]4C=C[C@]23O4)cc1,13µM,–,12µM,–,·
CC(C)Oc1ccc(CN2CCC2(C)C(=O)Nc2cccc3cccnc23)cc1 (stereo not drawn),·,-77.9,·,·,·
COc1ccc(NC(=O)C2CCCN2c2ccc(OC)c(OC)c2)cc1OC (stereo not drawn),10µM,–,–,–,?
NC(=O)CNC(=O)[C@@H]1CC2(CC(c3ccc(Cl)cc3)=NO2)CN1C(=O)c1ccccc1 (stereo partly drawn),–,–,?,–,–
Cc1ccc(S(=O)(=O)N2[C@@H](c3ccc(C(C)C)cc3)C(C(=O)O)=C[C@H]2C(C)(C)C)cc1,·,–,·,·,·
COCc1cc(C)nc2c1C(=O)NC(c1ccc(F)cc1)N2Cc1ccccc1 (stereo not drawn),·,–,·,–,·
CC(=O)c1ccc(NC(=S)Nc2ccc(N3CCOCC3)cc2)cc1,–,–,–,45µM,–
O=C(NCc1ccccc1)c1ccc2nc(-c3ccco3)c(-c3ccco3)nc2c1,·,–,11.7µM,1.41µM,?
Cc1ccc2oc(=O)c3cc(C(=O)NCCCN4CCc5ccccc5C4)sc3c2c1,–,–,12µM,–,–
COc1ccc(C(C)(O)c2nc(-c3cccc(C(F)(F)F)c3)cs2)cc1 (stereo not drawn),·,-66.7,·,·,·
O=C(CN1CCOCC1)NN=Cc1ccc([N+](=O)[O-])o1,·,–,·,·,·
O=C1CCC[C@H]2[C@@H](Cc3ccccc3)[C@@H](NS(=O)(=O)c3ccc(F)cc3)CC[C@]23CCCN13,·,–,·,·,·
CCOCCCNC(=O)CCNS(=O)(=O)c1ccc(C)cc1,–,–,9.3µM,–,–
Oc1ccccc1CN(Cc1ccco1)CC(O)COCc1ccc(Cl)cc1 (stereo not drawn),2.94µM,?,2.08µM,–,–
Fc1ccc(-c2cc3nc4c(c(N5CCOCC5)n3n2)CCCC4)cc1,10µM,–,–,–,–
CCCCCCNC(=O)c1cc(S(=O)(=O)N2CCc3ccccc32)ccc1F,–,-68.6,?,–,–
FC(F)(F)c1ccccc1Cc1c(-c2ccco2)nc2c3ccccc3ccn12,·,–,·,·,·
Cc1ccc2c(c1)N=C(c1ccc(Cl)cc1)CO2,·,-102,–,–,–
CC(C(=O)NC1CCCC1)N(C(=O)c1ccc(-c2ccccc2)[nH]1)c1ccccc1F (stereo not drawn),13.1µM,–,?,–,–
O=C(Nc1ccccc1N1CCOCC1)C1Cc2ccccc2CN1C(=O)c1ccco1 (stereo not drawn),10.4µM,–,·,?,–
CC(C)CCNC(=O)Nc1cc(C(=O)NCc2cccc(F)c2)ccc1N1CCCC1,·,–,·,–,·
CCCOc1ccc(C(=O)N(Cc2ccc(Cl)cc2)Cc2ccco2)cc1,·,–,·,–,·
COc1ccc(Cc2c(-c3ccc(C)cc3)nc3cc(C)c(Br)c(C)n23)c(C)c1,·,–,·,·,·
CCOC(=O)C1=C(N)Oc2ccc(Br)cc2C1C(C#N)C(=O)OCC (stereo not drawn),·,·,·,·,–
O=C(/C=C/c1cn(CC(O)CN2CCCCC2)c2ccccc12)c1ccccc1 (stereo not drawn),13.1µM,-84.5,?,–,–
O=C(CSc1nnc(-c2ccc(O)cc2)n1Cc1ccccc1)NNC(=O)c1ccc(Br)cc1,–,-67.8,?,–,–
COc1ccc(NS(=O)(=O)c2cc(NC(=O)[C@H](C)NC(N)=O)ccc2N2CCCC2)cc1,·,-85,·,·,·
